Measurements: ChEMBL document CHEMBL3988442, “University of Dundee, Small-Polar-MMV Screening Library” (2021)
For some assays here: Measured potencies and affinities stand elsewhere.

How the values were obtained:
Set-up in all cases: scale not given: direction of the effect not stated beside the values
[1] = target: Protein translocase subunit SecA (Escherichia coli (strain K12)) (UniProt P10408); assay: Assay to Identify E. coli SecA ATPase Inhibitors; format: functional; details: 30 µM
[2] = target: T1, Ubiquitin-activating enzyme e1, putative (Leishmania donovani (strain BPK282A1)) (UniProt E9BSI1); assay: Leishmania donovani Ubiquitin Activating Enzyme (LdE1); format: functional; details: 30 µM
T1 sequence (whole entry): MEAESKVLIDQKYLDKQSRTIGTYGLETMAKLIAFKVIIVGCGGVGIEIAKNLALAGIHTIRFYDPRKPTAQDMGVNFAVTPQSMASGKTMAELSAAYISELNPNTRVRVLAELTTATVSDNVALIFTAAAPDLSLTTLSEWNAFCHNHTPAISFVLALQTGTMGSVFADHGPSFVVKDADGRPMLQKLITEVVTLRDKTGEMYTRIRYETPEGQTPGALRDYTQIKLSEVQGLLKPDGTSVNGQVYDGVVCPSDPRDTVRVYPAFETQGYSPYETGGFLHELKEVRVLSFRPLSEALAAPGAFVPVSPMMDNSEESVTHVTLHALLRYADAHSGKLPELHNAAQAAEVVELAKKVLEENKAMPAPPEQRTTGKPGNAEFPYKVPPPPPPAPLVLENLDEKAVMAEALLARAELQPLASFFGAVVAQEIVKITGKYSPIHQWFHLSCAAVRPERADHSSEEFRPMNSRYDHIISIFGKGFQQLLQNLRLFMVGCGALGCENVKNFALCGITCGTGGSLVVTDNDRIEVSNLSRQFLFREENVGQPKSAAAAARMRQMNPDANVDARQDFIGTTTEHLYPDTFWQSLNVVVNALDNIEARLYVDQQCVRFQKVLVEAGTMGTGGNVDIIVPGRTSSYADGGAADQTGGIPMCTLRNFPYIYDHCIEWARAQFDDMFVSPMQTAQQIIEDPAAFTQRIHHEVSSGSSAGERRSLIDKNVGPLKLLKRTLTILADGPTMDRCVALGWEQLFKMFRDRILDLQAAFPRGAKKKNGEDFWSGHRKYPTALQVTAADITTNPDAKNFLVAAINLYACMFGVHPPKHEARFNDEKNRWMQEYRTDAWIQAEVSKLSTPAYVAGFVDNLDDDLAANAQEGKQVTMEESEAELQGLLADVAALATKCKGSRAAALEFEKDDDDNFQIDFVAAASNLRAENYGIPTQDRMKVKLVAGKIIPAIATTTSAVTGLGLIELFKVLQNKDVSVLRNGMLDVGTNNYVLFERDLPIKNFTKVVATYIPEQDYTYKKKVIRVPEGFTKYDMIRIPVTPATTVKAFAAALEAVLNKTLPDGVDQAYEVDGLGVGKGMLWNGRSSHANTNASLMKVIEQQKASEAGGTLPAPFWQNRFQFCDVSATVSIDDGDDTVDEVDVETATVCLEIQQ

[3] = target: AMP-activated protein kinase, AMPK (Homo sapiens) (UniProt P54646+O43741+P54619+Q9UGJ0+Q9Y478+Q13131+Q9UGI9); assay: AMP-dependent Kinase enzyme assay. An in vitro enzyme assay that detects ADP turnover that is directly proportional to AMPK activity. This uses naive AMPK that is activated during the assay with MK-8722; format: functional; details: 30 µM
[4] = target: Sialic acid-binding Ig-like lectin 9 (Homo sapiens) (UniProt Q9Y336); assay: Hs-Siglec9 ALPHAscreen SOP 20170721; details: 10 µM
Sialic acid-binding Ig-like lectin 9 (Homo sapiens), sequence (Q9Y336 whole entry): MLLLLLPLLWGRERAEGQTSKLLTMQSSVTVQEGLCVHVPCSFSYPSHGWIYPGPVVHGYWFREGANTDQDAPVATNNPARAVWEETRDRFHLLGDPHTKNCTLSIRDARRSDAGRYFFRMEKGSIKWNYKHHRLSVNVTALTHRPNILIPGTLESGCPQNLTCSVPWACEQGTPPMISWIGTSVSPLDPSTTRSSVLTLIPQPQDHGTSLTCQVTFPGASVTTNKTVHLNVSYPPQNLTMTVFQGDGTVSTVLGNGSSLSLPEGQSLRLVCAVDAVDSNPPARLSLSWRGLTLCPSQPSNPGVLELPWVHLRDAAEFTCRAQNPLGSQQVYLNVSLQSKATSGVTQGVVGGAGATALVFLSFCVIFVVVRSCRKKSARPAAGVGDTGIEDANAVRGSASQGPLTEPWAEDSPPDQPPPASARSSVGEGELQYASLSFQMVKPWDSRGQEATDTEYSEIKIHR

Trypanosoma cruzi = assay: Trypanosoma cruzi phosphomannomutase and mannose-1-phosphate guanylyltransferase assay; format: functional; details: 10 µM
[5] = target: T2, Arginase-2, mitochondrial (Homo sapiens) (UniProt P78540); assay: in vitro enzyme assay to detect the production of urea directly proportional to the activity of Arginase II; format: functional; details: 33.3 µM; also: in the data most compounds retested in dose-response had high values
T2 sequence (whole entry): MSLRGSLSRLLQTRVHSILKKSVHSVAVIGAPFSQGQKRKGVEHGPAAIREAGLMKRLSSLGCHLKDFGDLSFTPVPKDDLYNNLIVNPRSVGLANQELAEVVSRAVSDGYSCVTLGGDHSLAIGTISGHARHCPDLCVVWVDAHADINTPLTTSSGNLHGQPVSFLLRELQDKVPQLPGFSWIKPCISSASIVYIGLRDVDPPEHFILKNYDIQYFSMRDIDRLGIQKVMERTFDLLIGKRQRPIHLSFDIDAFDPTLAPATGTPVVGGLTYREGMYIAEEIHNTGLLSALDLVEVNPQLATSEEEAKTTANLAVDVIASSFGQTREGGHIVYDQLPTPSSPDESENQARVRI

[6] = target: T3, Proteasome subunit beta (Trypanosoma cruzi) (UniProt O96673); assay: Trypanosoma cruzi proteasome chymotrypsin-like activity (TcProtChymo) assay.; also: in the data most compounds retested in dose-response had high values; format: functional; details: 9.37 µM
T3 sequence (whole entry): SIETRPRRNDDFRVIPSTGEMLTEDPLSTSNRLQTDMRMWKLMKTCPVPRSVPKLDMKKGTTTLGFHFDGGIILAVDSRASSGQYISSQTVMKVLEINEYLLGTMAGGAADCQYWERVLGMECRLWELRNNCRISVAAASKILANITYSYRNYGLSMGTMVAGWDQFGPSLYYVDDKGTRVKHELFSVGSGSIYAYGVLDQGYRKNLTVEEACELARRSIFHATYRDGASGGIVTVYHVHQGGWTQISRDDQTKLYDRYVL

Homo sapiens = species on record: Homo sapiens; assay: To identify inhibition of the IFN signalling (Jak-Stat) pathway via expression of an eGFP reporter gene under the control of an IFN-stimulated response element (ISRE) containing MxA promoter.; format: functional; details: 30 µM
[7] = target: T4, Tyrosyl-tRNA synthetase, putative (Trypanosoma cruzi (strain CL Brener)) (UniProt Q4DSP6); assay: Trypanosoma cruzi tyrosyl tRNA synthetase (TcYRS) _High Tyrosine SOP; format: functional; details: 30 µM; also: in the data most compounds retested in dose-response had high values
T4 sequence (whole entry): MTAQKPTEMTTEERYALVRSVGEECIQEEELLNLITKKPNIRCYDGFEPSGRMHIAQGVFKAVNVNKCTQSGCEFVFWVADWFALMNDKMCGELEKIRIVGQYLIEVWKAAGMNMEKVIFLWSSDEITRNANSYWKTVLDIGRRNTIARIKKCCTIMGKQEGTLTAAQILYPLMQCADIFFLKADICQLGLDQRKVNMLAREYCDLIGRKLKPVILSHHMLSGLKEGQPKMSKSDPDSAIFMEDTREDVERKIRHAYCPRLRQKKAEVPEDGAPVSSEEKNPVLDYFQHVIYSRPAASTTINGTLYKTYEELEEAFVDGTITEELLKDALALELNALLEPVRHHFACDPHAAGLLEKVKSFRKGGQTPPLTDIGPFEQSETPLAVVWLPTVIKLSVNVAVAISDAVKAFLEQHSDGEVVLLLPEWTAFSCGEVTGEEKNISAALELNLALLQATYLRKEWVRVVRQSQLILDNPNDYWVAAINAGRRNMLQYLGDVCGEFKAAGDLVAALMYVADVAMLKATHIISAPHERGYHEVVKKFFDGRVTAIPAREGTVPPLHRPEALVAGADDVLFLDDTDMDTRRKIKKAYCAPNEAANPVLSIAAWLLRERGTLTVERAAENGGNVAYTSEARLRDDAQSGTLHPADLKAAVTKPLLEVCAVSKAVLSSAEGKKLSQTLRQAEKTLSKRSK

[8] = target: T4, Tyrosyl-tRNA synthetase, putative (Trypanosoma cruzi (strain CL Brener)); assay: Trypanosoma cruzi tyrosyl tRNA synthetase (TcYRS) SOP; format: functional; details: 30 µM
[9] = target: Chromo domain-containing protein 1 (Saccharomyces cerevisiae (strain ATCC 204508 / S288c) (Baker's yeast)) (UniProt P32657); assay: ScCHD-1 Enzyme Inhibition Assay; format: functional; details: 30 µM; also: in the data most compounds retested in dose-response had high values
Chromo domain-containing protein 1 (Saccharomyces cerevisiae (strain ATCC 204508 / S288c) (Baker's yeast)), sequence (P32657 whole entry, the tested form may be a part): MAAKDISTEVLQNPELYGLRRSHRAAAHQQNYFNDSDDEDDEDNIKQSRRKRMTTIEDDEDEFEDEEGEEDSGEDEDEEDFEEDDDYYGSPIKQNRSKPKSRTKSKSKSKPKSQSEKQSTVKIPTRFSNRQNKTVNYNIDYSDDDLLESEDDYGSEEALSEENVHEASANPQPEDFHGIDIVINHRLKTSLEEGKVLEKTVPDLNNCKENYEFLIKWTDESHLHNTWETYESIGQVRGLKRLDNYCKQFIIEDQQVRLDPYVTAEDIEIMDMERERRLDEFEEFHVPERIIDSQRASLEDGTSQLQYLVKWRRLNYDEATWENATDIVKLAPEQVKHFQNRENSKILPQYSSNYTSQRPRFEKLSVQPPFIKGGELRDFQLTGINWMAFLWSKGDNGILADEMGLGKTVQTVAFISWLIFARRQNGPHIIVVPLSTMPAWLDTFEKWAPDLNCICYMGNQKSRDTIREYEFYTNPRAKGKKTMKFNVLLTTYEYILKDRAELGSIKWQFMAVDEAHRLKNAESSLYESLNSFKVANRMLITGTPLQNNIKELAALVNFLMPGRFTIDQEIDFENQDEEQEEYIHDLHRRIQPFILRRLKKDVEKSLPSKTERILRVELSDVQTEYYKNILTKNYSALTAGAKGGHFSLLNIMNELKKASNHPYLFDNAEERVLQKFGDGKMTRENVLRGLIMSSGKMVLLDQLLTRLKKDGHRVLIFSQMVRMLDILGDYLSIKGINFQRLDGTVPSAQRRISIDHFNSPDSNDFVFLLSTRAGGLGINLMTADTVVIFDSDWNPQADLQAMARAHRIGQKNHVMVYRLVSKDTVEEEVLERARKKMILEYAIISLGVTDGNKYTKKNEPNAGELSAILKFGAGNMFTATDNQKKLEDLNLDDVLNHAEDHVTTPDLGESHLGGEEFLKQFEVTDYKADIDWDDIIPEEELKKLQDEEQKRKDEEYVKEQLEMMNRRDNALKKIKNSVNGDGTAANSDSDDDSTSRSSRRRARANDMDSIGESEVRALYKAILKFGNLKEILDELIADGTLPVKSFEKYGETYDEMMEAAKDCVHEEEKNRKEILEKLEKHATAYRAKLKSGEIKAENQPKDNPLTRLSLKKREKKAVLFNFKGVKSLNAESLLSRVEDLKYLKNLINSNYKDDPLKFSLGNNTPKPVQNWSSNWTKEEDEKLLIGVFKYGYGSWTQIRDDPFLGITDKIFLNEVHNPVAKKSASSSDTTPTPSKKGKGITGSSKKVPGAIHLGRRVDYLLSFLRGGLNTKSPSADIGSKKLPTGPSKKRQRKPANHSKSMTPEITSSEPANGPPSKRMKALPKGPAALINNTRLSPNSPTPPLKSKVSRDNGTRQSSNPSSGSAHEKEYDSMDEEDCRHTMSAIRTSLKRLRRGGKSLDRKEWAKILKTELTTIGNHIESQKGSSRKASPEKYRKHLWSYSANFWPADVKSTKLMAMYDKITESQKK

Protein translocase subunit SecA (Escherichia coli (strain K12)), sequence (P10408 whole entry): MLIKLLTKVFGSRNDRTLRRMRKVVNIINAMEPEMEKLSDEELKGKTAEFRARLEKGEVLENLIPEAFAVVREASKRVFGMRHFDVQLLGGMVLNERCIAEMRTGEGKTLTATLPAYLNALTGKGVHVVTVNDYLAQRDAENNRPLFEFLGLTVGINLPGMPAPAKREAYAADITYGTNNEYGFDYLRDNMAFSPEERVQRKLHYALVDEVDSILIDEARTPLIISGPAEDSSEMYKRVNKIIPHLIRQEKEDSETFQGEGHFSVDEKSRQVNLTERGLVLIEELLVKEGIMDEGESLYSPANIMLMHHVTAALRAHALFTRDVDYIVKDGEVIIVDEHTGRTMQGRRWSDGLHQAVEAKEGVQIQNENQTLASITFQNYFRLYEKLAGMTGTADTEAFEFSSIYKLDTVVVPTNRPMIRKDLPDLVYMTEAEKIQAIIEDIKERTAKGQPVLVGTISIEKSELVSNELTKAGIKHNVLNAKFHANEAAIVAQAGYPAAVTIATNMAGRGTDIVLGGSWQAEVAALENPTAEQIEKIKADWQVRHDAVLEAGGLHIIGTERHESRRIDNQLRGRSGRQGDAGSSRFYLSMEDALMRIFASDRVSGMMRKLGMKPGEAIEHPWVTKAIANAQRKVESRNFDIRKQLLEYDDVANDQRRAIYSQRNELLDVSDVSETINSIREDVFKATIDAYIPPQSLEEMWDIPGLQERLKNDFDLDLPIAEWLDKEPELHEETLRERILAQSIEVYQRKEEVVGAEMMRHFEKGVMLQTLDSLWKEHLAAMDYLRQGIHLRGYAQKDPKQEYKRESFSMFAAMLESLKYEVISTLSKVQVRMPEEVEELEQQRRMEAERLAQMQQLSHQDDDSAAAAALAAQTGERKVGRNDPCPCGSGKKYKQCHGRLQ

| SMILES | Percent Effect [1] [%] | Percent Effect [2] [%] | Percent Effect [3] [%] | Percent Effect [4] [%] | Percent Effect (Trypanosoma cruzi) [%] | Percent Effect [5] [%] | Percent Effect [6] [%] | Percent Effect (Homo sapiens) [%] | Percent Effect [7] [%] | Percent Effect [8] [%] | Percent Effect [9] [%] |
| --- | --- | --- | --- | --- | --- | --- | --- | --- | --- | --- | --- |
| Cc1cc(C[C@@H]2COC[C@H]2NCc2ccccc2C(F)(F)F)on1 | -5.6 | 4.05 | -0.353 | 6.23 | 1.58 | 0.232 | 14 | 5.54 | 3.23 | 11.7 | -18.2 |
| CC(C)Oc1ncccc1CNC(=O)N1CCC(C(N)=O)C1 (stereo unspecified) | -6.99 | 5.26 | -1.63 | 3.84 | -4.51 | 2.68 | 2 | 23.8 | 1.47 | 7.32 | -0.235 |
| CC(C(=O)N1CCC(Nc2cccnn2)CC1)n1ccnc1 (stereo unspecified) | -2.11 | 5.41 | -6.39 | 14.9 | 4.43 | -3.21 | 3.42 | 11.9 | 3.45 | 6.17 | -6.18 |
| CCn1c(C(=O)N2CCN(C(=O)NC(C)C)CC2)cc2ccccc21 | -9.42 | 2.6 | 5.86 | -4.68 | -3.37 | 0.356 | 6.93 | 14.7 | 0 | 0 | -7.12 |
| c1cnn(CC2CN(CCc3ccncc3)CCO2)c1 (stereo unspecified) | 1.49 | 13 | 1.87 | -13.5 | -2.06 | 0.632 | 6.22 | 32 | 4.76 | 21.2 | -16.1 |
| CC(C)n1ccc(-c2cc(C(=O)N3CCCC3)c3ccccn23)n1 | 2.31 | 13.5 | 128 | -12.1 | -4.79 | 0.319 | 3.69 | 65.6 | -1.08 | -2.56 | -12 |
| O=C(C1CCOCC1)N1CCO[C@H]2[C@@H](OCc3ccncc3)CC[C@@H]21 | -7.25 | 16.2 | -5.41 | 21.1 | 4.1 | 1.67 | 6.17 | 32.4 | 2.97 | 13.4 | -6.34 |
| O=C(CCc1cscn1)NS(=O)(=O)c1ccc2c(c1)CCC2 | -5.7 | 15.3 | -13.9 | 36.9 | 7.29 | 22.5 | 3.33 | 5.07 | 3.16 | 15.4 | -4.74 |
| COc1ccc(OC)c(CNCCc2cc(F)cc3c2OCOC3)c1 | -5.17 | -6.94 | -9.7 | 2.47 | 4.57 | -3.09 | 7.19 | 4.72 | 2.1 | 2.56 | -2.06 |
| Cc1nccn1C1CCCN(C(=O)c2cc3ccccc3[nH]2)C1 (stereo unspecified) | -6.7 | 2.53 | -10.1 | 1.72 | -2.74 | 0.76 | -4.83 | 27.9 | -2.46 | -3.8 | -6.65 |
| CCn1c(N)nc2cc(C(=O)NCc3ccccc3Cl)cnc21 | -5.22 | 8.22 | 1.39 | -1.08 | -0.196 | 5.91 | 14.9 | 5.03 | 7.53 | 17.5 | -4.29 |
| O=C(CSCC1CC1)N1CCCC(c2nccn2Cc2ccncc2)C1 (stereo unspecified) | -2.74 | 15.3 | -12.9 | 10.9 | 2.62 | 2.65 | 7.37 | -2.75 | 3.16 | 10.3 | -2.97 |
| CC(C)(C)C(=O)N1CCCC1c1nc(O)cc(-c2ccccn2)n1 (stereo unspecified) | -5.78 | 25.7 | 5.44 | 16.5 | 3.36 | -1.62 | 11.9 | 7.83 | 5.38 | 24.7 | -13.5 |
| O=C(c1cnccn1)N1CCc2onc(CN3CCOCC3)c2C1 | -1.8 | 0 | 11.9 | -11 | -6.75 | 2.87 | 11.8 | 13.9 | 1.08 | 2.56 | -5.16 |
| COCC(=O)NCc1cc(=O)n2c(n1)CN(Cc1ccsc1)CCC2 | -5.93 | 8.11 | 3.64 | -0.625 | -2.83 | 6.05 | 17.9 | -15.7 | 2.16 | 5.13 | 2.68 |
| Cc1nc(C)n(CC2CCCN(Cc3nnc(C(C)(C)C)o3)C2)n1 (stereo unspecified) | -3.5 | 10.5 | 5.56 | -2.35 | 5.55 | 0 | 7.77 | -1.74 | 2.13 | 5.2 | -3.94 |
